Assay results reported in PubChem BioAssay (NCI).
Compounds without any hit were thinned out: in the full panel of roughly 79,000, 15% have a hit. Activity calls are given as the source filed them. Cut-off read from the data, not from the text of the source: active = growth inhibition above about 70%; inactive = the rest.

Experiments:
[1] = NCI Yeast Anticancer Drug Screen. Data for the rad52 strain (AID 147);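 note: 0% = growth of vehicle-treated control cultures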; conditions: S. cerevisiae rad52 mutant growth inhibition, stronger effect = higher value
Method in brief: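 Here a repair-compromised yeast strain receives each compound; its growth is then quantified and normalised to vehicle-only controls.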

[2] = NCI Yeast Anticancer Drug Screen. Data for the wt1 strain (AID 149);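 note: 0% = growth of vehicle-treated wt1 cultures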; conditions: S. cerevisiae wt1 strain (SPY 50644) growth inhibition, stronger effect = higher value
Method in brief: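 Each compound is tested on wt1 yeast and the loss of growth versus vehicle gives the inhibition value.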

[3] = NCI Yeast Anticancer Drug Screen. Data for the rad50EPP+ strain (AID 151);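 note: 0% = growth of vehicle-treated control cultures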; conditions: S. cerevisiae rad50 mutant strain, stronger effect = higher value
Method in brief: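 Read-out is yeast growth inhibition relative to vehicle; cells used were the rad50EPP+ strain.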

[4] = NCI Yeast Anticancer Drug Screen. Data for the mgt1 strain (AID 153); conditions: S. cerevisiae mgt1 mutant growth inhibition, stronger effect = higher value
Method in brief: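 Measured: inhibition of mgt1 yeast growth by compound, normalized to vehicle-treated cultures.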

[5] = NCI Yeast Anticancer Drug Screen. Data for the rad50 strain (AID 155);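 note: 0% = growth of vehicle-only cultures of the same strain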; conditions: S. cerevisiae rad50 strain growth inhibition, stronger effect = higher value
Method in brief: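 Vehicle-treated cultures provide the reference for the growth inhibition reported for compound-exposed, repair-deficient yeast.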

[6] = NCI Yeast Anticancer Drug Screen. Data for the mec2-1 strain (AID 157); conditions: S. cerevisiae mec2-1 strain, stronger effect = higher value
Method in brief: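 Using mec2-1 yeast: add compound, measure growth, express inhibition versus vehicle-treated cultures.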

[7] = NCI Yeast Anticancer Drug Screen. Data for the rad14 strain (AID 159);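 note: 0% = growth of vehicle-treated control cultures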; conditions: S. cerevisiae rad14 strain growth inhibition, stronger effect = higher value
Method in brief: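 Inhibition of growth is reported for a repair-deficient yeast mutant following compound treatment, calculated relative to cultures that received vehicle.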

[8] = NCI Yeast Anticancer Drug Screen. Data for the sgs1 mgt1 strain (AID 161);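 note: 0% = growth of cultures given vehicle only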; conditions: S. cerevisiae sgs1 mgt1 strain, stronger effect = higher value
Method in brief: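 Yeast cells carrying a defined DNA-repair defect were exposed to test compounds. Growth inhibition was measured relative to vehicle-treated controls.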

[9] = NCI Yeast Anticancer Drug Screen. Data for the CLN2oe strain (AID 163);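 note: 0% = growth of vehicle-only control cultures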; conditions: S. cerevisiae CLN2oe strain, stronger effect = higher value
Method in brief: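 Whole-cell yeast growth assay. A strain engineered for altered cell-cycle control received compound, and inhibition relative to vehicle-treated cultures was recorded.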

[10] = NCI Yeast Anticancer Drug Screen. Data for the cln2 rad14 strain (AID 165);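 note: 0% = growth equal to vehicle treated cultures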; conditions: S. cerevisiae cln2 rad14 strain, stronger effect = higher value
Method in brief: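 Yeast strain cln2 rad14, bearing defects in cell cycle control and DNA repair, serves as the test system; values reflect growth inhibition compared with vehicle.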

[11] = NCI Yeast Anticancer Drug Screen. Data for the bub3 strain (AID 167); conditions: S. cerevisiae bub3 mutant strain, stronger effect = higher value
Method in brief: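 Mutant yeast screening strain plus compound; vehicle-treated cultures serve as the 0% inhibition reference.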

[12] = NCI Yeast Anticancer Drug Screen. Data for the wt2 strain (AID 169); conditions: S. cerevisiae wt2 strain growth inhibition, stronger effect = higher value
Method in brief: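 Treated yeast vs. vehicle-treated yeast: growth inhibition determined.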

[13] = NCI Yeast Anticancer Drug Screen. Data for the mlh1 strain (AID 171);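 note: 0% = growth of vehicle-treated control cultures of the same strain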; conditions: S. cerevisiae mlh1 strain growth inhibition, stronger effect = higher value
Method in brief: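 A yeast strain with a defined genetic lesion serves as the test organism. Cultures receive compound or vehicle, and growth is measured.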

[14] = NCI Yeast Anticancer Drug Screen. Data for the sgs1 strain (AID 173);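 note: 0% = growth of vehicle-only control cultures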; conditions: S. cerevisiae sgs1 mutant, stronger effect = higher value
Method in brief: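 A genetically defined yeast mutant is incubated with the test compound, and its growth is compared to that of the same strain given vehicle.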

[15] = NCI Yeast Anticancer Drug Screen. Data for the mlh1 rad18 strain (AID 175); conditions: S. cerevisiae mlh1 rad18 strain growth inhibition, stronger effect = higher value
Method in brief: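 Steps: expose repair-defective yeast to compound; measure growth; express inhibition against vehicle-treated controls.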

[16] = NCI Yeast Anticancer Drug Screen. Data for the rad18 strain (AID 177); conditions: S. cerevisiae rad18 mutant growth inhibition, stronger effect = higher value
Method in brief: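 Measured value is growth inhibition of a yeast strain bearing a DNA repair alteration, referenced to vehicle-treated cells.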

[17] = at 5.0 µM (retest, dose inferred, filed as 0.5)
[18] = at 50.0 µM (retest, dose inferred, filed as 5.0)

Measured: growth inhibition

O=C1c2ccccc2-c2nc3ccccc3nc21
inactive: [1]; at 1.2 µM -27% | [1]; at 3.7 µM -30% | [1]; at 11.0 µM -10% | [2]; at 1.2 µM -20% | [2]; at 3.7 µM -17% | [2]; at 11.0 µM -11% | [2]; at 33.0 µM 33% | [2]; at 100.0 µM 66% | [3]; at 1.2 µM 3% | [3]; at 3.7 µM 28% | [4]; at 1.2 µM -50% | [4]; at 3.7 µM -43% | [4]; at 11.0 µM -26% | [4]; at 33.0 µM -1% | [4]; at 100.0 µM 61% | [5]; at 1.2 µM -6% | [5]; at 3.7 µM -15% | [5]; at 11.0 µM 0% | [5]; at 50.0 µM -20.6% | [6]; at 1.2 µM -79% | [6]; at 3.7 µM -54% | [6]; at 11.0 µM -41% | [6]; at 33.0 µM 50% | [6]; at 50.0 µM -35.1% | [6]; at 100.0 µM 67% | [7]; at 1.2 µM -43% | [7]; at 3.7 µM -39% | [7]; at 11.0 µM -31% | [7]; at 33.0 µM 15% | [7]; at 100.0 µM 46% | [8]; [17] -21% | [8]; [18] 25% | [8]; at 50.0 µM -24.4% | [9]; at 1.2 µM -38% | [9]; at 3.7 µM -18% | [9]; at 11.0 µM -39% | [9]; at 33.0 µM -9% | [9]; at 100.0 µM 34% | [10]; [17] 25% | [10]; [18] 52% | [10]; at 50.0 µM 3.35% | [11]; at 1.2 µM -19% | [11]; at 3.7 µM -13% | [11]; [17] 21% | [11]; at 11.0 µM -11% | [11]; at 33.0 µM 46% | [11]; [18] 39% | [11]; at 50.0 µM -14.2% | [11]; at 100.0 µM 66% | [12]; at 1.2 µM -25% | [12]; at 3.7 µM -22% | [12]; at 11.0 µM -10% | [12]; at 33.0 µM 28% | [12]; at 100.0 µM 61% | [13]; at 1.2 µM -31% | [13]; at 3.7 µM -30% | [13]; at 11.0 µM -25% | [13]; at 33.0 µM -1% | [13]; at 100.0 µM 61% | [14]; at 1.2 µM -48% | [14]; at 3.7 µM -57% | [14]; at 11.0 µM -57% | [14]; at 33.0 µM -19% | [14]; at 100.0 µM 36% | [15]; at 50.0 µM 66.7% | [16]; at 1.2 µM -47% | [16]; at 3.7 µM -38% | [16]; at 11.0 µM -28% | [16]; at 33.0 µM 12% | [16]; at 100.0 µM 58%
active: [1]; at 33.0 µM 90% | [1]; at 100.0 µM 91% | [3]; at 11.0 µM 79% | [3]; at 33.0 µM 95% | [3]; at 100.0 µM 81% | [5]; [17] 80% | [5]; at 33.0 µM 85% | [5]; [18] 97% | [5]; at 100.0 µM 83% | [6]; [17] 83% | [6]; [18] 98% | [15]; [17] 84% | [15]; [18] 99%

CSC(=S)Nc1cc(C)ccn1
inactive: [1]; at 1.2 µM -5% | [1]; at 3.7 µM 6% | [1]; at 11.0 µM 37% | [1]; at 33.0 µM 38% | [2]; at 1.2 µM -9% | [2]; at 3.7 µM -3% | [2]; at 11.0 µM 17% | [2]; at 33.0 µM 32% | [3]; at 1.2 µM -7% | [3]; at 3.7 µM -15% | [3]; at 11.0 µM 29% | [4]; at 1.2 µM -34% | [4]; at 3.7 µM -27% | [4]; at 11.0 µM 37% | [4]; at 33.0 µM 23% | [5]; at 1.2 µM 12% | [5]; at 3.7 µM 15% | [5]; [17] 60% | [5]; at 11.0 µM 64% | [6]; at 1.2 µM -19% | [6]; at 3.7 µM -25% | [6]; [17] 52% | [6]; at 11.0 µM 39% | [6]; at 33.0 µM 50% | [7]; at 1.2 µM -26% | [7]; at 3.7 µM -12% | [7]; at 11.0 µM 42% | [7]; at 33.0 µM 24% | [8]; [17] -11% | [9]; at 1.2 µM 20% | [9]; at 3.7 µM 3% | [9]; at 11.0 µM 31% | [9]; at 33.0 µM 26% | [10]; [17] 39% | [11]; at 1.2 µM -8% | [11]; at 3.7 µM 50% | [11]; [17] 8% | [11]; at 11.0 µM 41% | [11]; at 33.0 µM 30% | [12]; at 1.2 µM -7% | [12]; at 3.7 µM -13% | [12]; at 11.0 µM 23% | [12]; at 33.0 µM 23% | [13]; at 1.2 µM 0% | [13]; at 3.7 µM -4% | [13]; at 11.0 µM 54% | [13]; at 33.0 µM 51% | [14]; at 1.2 µM -11% | [14]; at 3.7 µM -3% | [14]; at 11.0 µM 46% | [14]; at 33.0 µM 52% | [15]; [17] 50% | [16]; at 1.2 µM -23% | [16]; at 3.7 µM -29% | [16]; at 11.0 µM 15% | [16]; at 33.0 µM 39%
active: [1]; at 100.0 µM 82% | [2]; at 100.0 µM 79% | [3]; at 33.0 µM 89% | [3]; at 100.0 µM 91% | [4]; at 100.0 µM 76% | [5]; at 33.0 µM 84% | [5]; [18] 99% | [5]; at 50.0 µM 84.8% | [5]; at 100.0 µM 92% | [6]; [18] 99% | [6]; at 50.0 µM 70.3% | [6]; at 100.0 µM 84% | [7]; at 100.0 µM 75% | [8]; [18] 90% | [8]; at 50.0 µM 81.2% | [9]; at 100.0 µM 74% | [10]; [18] 86% | [10]; at 50.0 µM 83% | [11]; [18] 94% | [11]; at 50.0 µM 86% | [11]; at 100.0 µM 83% | [12]; at 100.0 µM 70% | [13]; at 100.0 µM 85% | [14]; at 100.0 µM 93% | [15]; [18] 99% | [15]; at 50.0 µM 83.8% | [16]; at 100.0 µM 75%
